# Screens (PubChem)
# Shown are actives, neighbours in structure and some others; about 11% of the full set was active somewhere.
# USP17 block: inhibitors of human USP17 deubiquitinase; Ubiquitin carboxyl-terminal hydrolase 17-like protein 5 (Homo sapiens), A8MUK1; purified USP17, Ub-rhodamine cleavage fluorescence, 3 h; inhibition, % at 50 µM; 6.5% of 47,000 active
# OTUD3 block: inhibitors of human OTUD3 deubiquitinase; 0.7% of 47,000 active; AID 1645858, 2021; purified OTUD3, Ub-rhodamine fluorescence, 2 h; inhibition, % at 25 µM; OTU domain-containing protein 3 (Homo sapiens), Q5T2D3
# USP30 inh: inhibitors of human USP30 deubiquitinase. Ubiquitin carboxyl-terminal hydrolase 30 (Homo sapiens), Q70CQ3. purified USP30, Ub-rhodamine cleavage fluorescence. inhibition, % at 25 µM. 5.3% of 47,000 active. AID 1645860, 2021
# Target sequence (Q70CQ3 whole entry, looked up): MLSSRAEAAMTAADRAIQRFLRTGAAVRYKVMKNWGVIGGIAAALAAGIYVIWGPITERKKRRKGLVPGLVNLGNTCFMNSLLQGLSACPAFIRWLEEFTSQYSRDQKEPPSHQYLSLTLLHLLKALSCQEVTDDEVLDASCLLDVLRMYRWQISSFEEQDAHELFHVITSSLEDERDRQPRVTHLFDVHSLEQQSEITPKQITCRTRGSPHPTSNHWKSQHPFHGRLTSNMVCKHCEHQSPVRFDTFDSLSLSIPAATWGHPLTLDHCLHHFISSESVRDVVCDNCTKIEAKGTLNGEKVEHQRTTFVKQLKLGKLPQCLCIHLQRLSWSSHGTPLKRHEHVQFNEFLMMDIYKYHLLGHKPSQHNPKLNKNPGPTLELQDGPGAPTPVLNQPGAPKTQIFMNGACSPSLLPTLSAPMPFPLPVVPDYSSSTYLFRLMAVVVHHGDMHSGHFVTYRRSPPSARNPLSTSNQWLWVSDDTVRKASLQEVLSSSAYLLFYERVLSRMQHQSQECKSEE
# USP28 block: inhibitors of human USP28 deubiquitinase | Ubiquitin carboxyl-terminal hydrolase 28 (Homo sapiens), Q96RU2 | purified USP28, Ub-rhodamine cleavage fluorescence, 30 min | inhibition, % at 25 µM | 3% of 47,000 active | AID 1645857, 2021
# The depositor's hits bear a star; i = inactive; . = no result shown. Cut-off read from the data, not from the text of the source: active = inhibition above about 30%; inactive = the rest.
SMILES,USP17 block,OTUD3 block,USP30 inh,USP28 block
CCOC(=O)N1CCN(S(=O)(=O)c2ccc(C(=O)Nc3ccc4c5c(cccc35)C(=O)N4CC)cc2)CC1,-132.2,-146.1,i,-232.2
O=C(Nc1ccc(NS(=O)(=O)c2cccc(C(=O)N3CCCc4ccccc43)c2)cc1)c1ccccc1,32.0*,4.1,4.6,14.2
Fc1cnc(N2CC[C@H]3CO[C@H](CNc4ncccn4)[C@H]3C2)nc1,-166.2,-188.9,i,-263.1
O=C(Nc1ccccc1)C(C(=O)Nc1ccccc1)c1ccccc1,-1.5,0.6,31.5*,14.1
Cc1occc1-c1nnc(SCC(=O)Nc2cc(C(C)(C)C)nn2-c2ccccc2)n1Cc1ccccc1,9.5,17.4,-26.7,6.8
O=C(NCC1CC1)C1CCN(c2cnc(N3CCCCCC3)nc2)CC1,-27.2,0.0,.,.
CCCCCNc1ncnc2c1CN(C1CCNC1)C(=O)CN2C (centres undefined),-50.3,-4.5,-13.2,-6.1
O=C(c1cscn1)N1CCC2(CC1)CC1(CO2)Nc2ccccc2-n2cccc21 (centres undefined),71.4*,-14.5,-68.2,-4.6
O=C(CSc1ccc2nnc(CCNS(=O)(=O)c3ccccc3)n2n1)Nc1ccc(Br)cc1,32.4*,0.2,24.4,6.4
COc1ccc(CCNC(=O)COC(=O)c2ccc(N3CCCC3=O)cc2)cc1,83.7*,2.5,81.3*,8.9
Cc1cc(=O)[nH]c(SCC(=O)c2cc(C)n(CCC3=CCCCC3)c2C)c1C#N,47.3*,-35.8,-270.9,-57.8
O=C(C[C@@H]1CCN2C[C@@H]1CCCOc1ccccc1CN(C(=O)COc1ccccc1)CC2=O)N1CCOCC1,71.4*,2.3,79.2*,54.6*
O=C(O)CCNc1nc(-c2ccccc2)nc2c1oc1ccccc12,4.4,-0.1,11.5,-7.7
O=C(Cn1cnc2c(cnn2-c2ccc(Cl)cc2)c1=O)NCc1ccccc1Cl,55.0*,35.6*,28.8,8.9
Cc1ccc2nc(C3CN(S(=O)(=O)c4cccnc4)C3)[nH]c2c1,-18.0,-8.0,-20.3,-8.7
O=C(C1CCCC1)N1CCC(c2nc3c(nnn3Cc3ccccc3Cl)c(=O)[nH]2)CC1,15.4,8.9,38.8*,19.3
O=C(CNC(=O)c1ccc2nc(-n3cccc3)sc2c1)NCc1ccccc1Cl,-133.1,-72.5,-335.8,-55.8
Cc1ccc2c(NCc3ccc4c(c3)OCO4)c(-c3nc(C)no3)cnc2n1,35.6*,6.7,-78.1,42.9*
CCC(=O)Nc1nc2cc(NC(=O)Nc3cc(C)cc(C)c3)ccc2s1,19.3,30.5*,48.2*,25.8
CC1(C)CC(=O)C2=C(C1)Nc1ccccc1N(C(=O)Cc1ccccc1)C2c1ccc(Cl)cc1 (centres undefined),49.1*,17.0,29.2,19.3
Cc1ccc2c(Nc3ccc(C(N)=O)cc3)c(C(=O)N3CCCCC3C)cnc2n1 (centres undefined),-43.9,-31.9,-112.0,-48.4
Clc1ccccc1CSc1ncnc2c1oc1ccccc12,41.0*,9.1,29.6,12.9
CCc1noc(-c2ccc(SCC(=O)N3CCCCC3)nc2)n1,3.5,2.7,0.2,6.8
O=C(COC(=O)c1ccc(NS(=O)(=O)c2ccc(F)c(F)c2)cc1)Nc1ccc(OCc2ccccc2)cc1,6.6,5.4,1.4,-5.0
COc1ccc(Cn2c(Oc3ccccc3C)nc3c2c(=O)n(C)c(=O)n3C)cc1,27.0,20.1,32.1*,12.9
SMILES,USP17 block,OTUD3 block,USP30 inh,USP28 block
O=C(Cn1c(=O)nc(-c2ccccc2)c2ccccc21)NCc1ccc2c(c1)OCO2,67.8*,23.3,8.9,31.1*
Cc1cccc(CNC(=O)C2CCCN(c3cc(=O)n(C)c(=O)n3C)C2)c1 (centres undefined),-0.2,-10.6,-28.2,-0.4
CC(C)Oc1ccc(CSc2nc(N)c3c4c(sc3n2)COC(C)(C)C4)cc1,12.9,12.8,16.2,13.4
COc1ccc(Cl)c2sc(N3CCN(C(=O)c4ccn(C)n4)CC3)nc12,47.1*,5.6,-34.2,11.4
CCc1nc(SCC(=O)c2ccc(Br)cc2)c2oc3ccccc3c2n1,2.4,-9.0,-7.8,-14.1
O=C(Cn1nc(-c2ccccc2)cc(NC(=O)c2ccccc2)c1=O)Nc1ccc(F)cc1,39.1*,23.9,38.7*,14.0
COc1ccc(OC)c(C(C(=O)NC2CCCCC2)N(C(=O)c2ccc3c(c2)OCCO3)c2ccc(C)cc2)c1 (centres undefined),18.8,10.8,40.9*,22.4
O=C(COC(=O)C1(NS(=O)(=O)c2ccc(Cl)cc2)CCCCC1)Nc1ccc(Cl)c(Cl)c1,6.8,4.3,25.7,17.6
COc1ccc(NC(=O)c2cc3c(C(F)(F)F)nn(C)c3s2)cc1,47.8*,5.5,23.5,18.1
COc1ncccc1CNC(=O)Cc1cccnc1,-6.0,-0.3,-16.5,0.0
O=S(=O)(c1ccc(F)cc1)N1CCCC1c1ccnc(Nc2cnccn2)n1 (centres undefined),47.1*,12.4,72.5*,45.4*
Cc1cc(NC(=O)CSc2nnc(COc3ccc(Cl)cc3)o2)no1,2.9,-7.7,-14.8,-3.1
Cc1occc1-c1nnc(SCC(=O)Nc2ccc3[nH]c(=O)[nH]c3c2)n1C,44.7*,-10.2,-13.5,-1.9
Cc1nc(N2CCCC2)ncc1C(=O)Nc1ccc(Cl)cc1,44.8*,2.3,5.3,15.5
Cc1ccccc1-n1ncc2c(=O)n(CC(=O)Nc3ccc4c(c3)OCCO4)cnc21,30.4*,11.6,10.3,16.0
CCCn1c(=O)c2nscc2n(CC(=O)NCc2ccc(C)cc2)c1=O,43.4*,4.3,42.3*,18.2
O=C(C1CCN(c2nc(-c3ccccc3)no2)CC1)N1CCN(Cc2ccccc2)CC1,-0.5,-0.5,10.5,-1.4
COC(=O)c1ccccc1NC(=O)CSc1ncnc2c1oc1ccccc12,12.7,9.6,32.7*,-4.3
Cc1ccc(CNC(=O)Cn2cnc3c(cnn3-c3cccc(Cl)c3)c2=O)cc1,1.5,6.4,8.7,61.2*
Cc1cc(-c2ccc(S(=O)(=O)NC3CCCCC3)o2)on1,-11.1,-10.4,-9.2,-8.7
COc1ccc(Cl)cc1NC(=O)Cn1c(=O)n(CCCCC(=O)NCCc2ccccc2)c(=O)c2ccccc21,13.8,14.4,5.0,1.3
COc1nc(-c2ccccc2)ccc1-c1noc(-c2ccc([N+](=O)[O-])cc2)n1,10.5,9.0,15.2,3.0
O=C(Nc1ccc2c(c1)OCCO2)c1ccc(N2CCCCC2)nn1,17.5,5.4,2.1,59.1*
CCc1ccc(-c2nc(SCC(=O)Nc3ccc4[nH]c(=O)[nH]c4c3)n[nH]2)cc1,36.7*,22.3,58.1*,23.2
Cc1nnc(NC(=O)C2CCN(S(=O)(=O)c3ccc4c(c3)CCC4)CC2)o1,-15.8,8.5,17.8,3.8
FC(F)(F)c1cccc(CSc2ccc3nnc(-c4ccccn4)n3n2)c1,-0.5,-2.6,32.4*,77.6*
